# D1 antagonist – Antagonist of Human D 1 Dopamine Receptor: qHTS. activity change, negative = inhibition, % at 10 µM. 3.2% of 360,000 active. D(1A) dopamine receptor (Homo sapiens), P21728. HEK293 TREx D1 cells, calcium flux, dopamine EC80; stronger effect = lower value. AID 504652, 2011; in the data active means activity change below about -30%; further: on the % scale 0 is the no-effect control and ±100 the full control effect
#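 Allosteric or orthosteric antagonism assessed as attenuation of the calcium response to EC80 dopamine, added 180 s after compound, in induced HEK293 Trex D1 cells loaded with no-wash calcium dye.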
# D1 potentiator – Potentiators of Human D1 Dopamine Receptor: qHTS | HEK293 TREx D1 cells, calcium flux, dopamine EC20 potentiation | potentiation, % at 10 µM | AID 504651, 2011 | D(1A) dopamine receptor (Homo sapiens), P21728 | 0.036% of 360,000 active; in the data active means potentiation above about 30%; further: 0% is about no effect
# D1 ag – Allosteric Agonists of the Human D1 Dopamine Receptor: qHTS. D(1A) dopamine receptor (Homo sapiens), P21728. HEK293 T-REx D1 cells, calcium flux, agonist mode. activation, % at 2 µM. 1% of 360,000 active. AID 504660, 2011; in the data active means activation above about 30%; further: 0% is about no effect
#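 Tetracycline-induced HEK293 TREx D1 cells, force-coupled to calcium signalling, were dye-loaded with a no-wash calcium kit. Compound was pin-added after a 10 s baseline. Fluorescence was read kinetically at 1 cycle/s for 180 s, with calcium rises flagged as agonism.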
# D3 antag – qHTS of D3 Dopamine Receptor Antagonist: qHTS; D(3) dopamine receptor (Homo sapiens), P35462; D3R cells, DiscoveRx beta-arrestin luminescence, antagonist mode; stronger effect = lower value; max response, negative = inhibition, %; 2.5% of 360,000 active; AID 652054, 2013; in the data active means max response below about -50%; inconclusive means no clear call, values can overlap the other calls; further: on the % scale 0 is the no-effect control and ±100 the full control effect
# Target sequence (P35462 whole entry, looked up): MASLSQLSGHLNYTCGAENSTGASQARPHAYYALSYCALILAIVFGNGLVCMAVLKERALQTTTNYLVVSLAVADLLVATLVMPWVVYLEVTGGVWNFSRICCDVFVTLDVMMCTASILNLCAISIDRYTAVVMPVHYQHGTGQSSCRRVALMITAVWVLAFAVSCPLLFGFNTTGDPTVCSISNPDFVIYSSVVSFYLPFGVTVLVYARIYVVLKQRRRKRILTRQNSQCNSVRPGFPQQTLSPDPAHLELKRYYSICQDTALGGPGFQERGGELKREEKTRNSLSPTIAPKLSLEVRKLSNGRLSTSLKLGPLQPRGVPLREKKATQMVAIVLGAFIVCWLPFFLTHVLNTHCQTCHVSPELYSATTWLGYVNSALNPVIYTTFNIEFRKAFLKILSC
#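 Cells plated overnight at 1500 cells/well, then exposed to library compounds with dopamine controls for 90 minutes at 37 degrees C. DiscoveRx reagent added for 30–60 minutes at room temperature; luminescence read, quantitative HTS format.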
# ERG Ets-DNA blk – qHTS for Small Molecule Inhibitors of the ERG Ets/DNA interaction; Transcriptional regulator ERG (Homo sapiens), P11308; fluorescence polarization, His-ERG Ets domain / labelled DNA; Potency, µM (titrated, usually from 76.9 µM), without a hit: at the top dose FP activity, negative = inhibition, most hits filed as inhibitors; 0.028% of 370,000 active; AID 624246, 2012; active means well fitted inhibition curve with a large enough effect in the polarisation, with a control signal flat; inconclusive means small, poorly fitted or top-dose-only effect, or effect the other way, or a change in a side signal; inactive means no such curve, though single readings can be large or run the other way; the % refers to the polarisation;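 further: polarization taken with two DNA probes labelled with fluorescein and Texas red; potency means the concentration at half of the fitted maximal effect; % of control where 0% means no effect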
#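 His-tagged ERG Ets domain (1 uM in the protein solution; 300mM KCl, 50mM Tris-HCl, 1mM EDTA, 1mM DTT, pH 7.5) received compound, then a probe mix of 5 nM fluorescein-DNA and 100nM Texas-615-DNA. Fluorescence polarization was read for both dyes.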
# D3 ag – qHTS of D3 Dopamine Receptor Agonist: qHTS. 0.58% of 410,000 active. D3R DiscoveRx beta-arrestin cells, luminescence, 90 min. AID 652048, 2013. max activation, %; in the data active means max activation above about 30%; further: 0% is about no effect
#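 Agonist-mode cell screen: cells plated at 1500/well and incubated overnight at 37 °C, then exposed to library compounds for 90 min at 37 °C. Detection reagent was added for 30–60 min at room temperature, and luminescence was read.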
# * = called active by the depositor; ? = inconclusive; nt = not tested or not shown. This is a sample that favours compounds with a hit; in the whole collection about 6.1% have one here.
SMILES,D1 antagonist,D1 potentiator,D1 ag,D3 antag,ERG Ets-DNA blk,D3 ag
CSc1ncccc1C(=O)OCC(=O)N(CC(C)C)c1c(N)n(Cc2ccccc2)c(=O)[nH]c1=O,-20,-1,3,-11,13%,-5
O=C(O)c1ccc(NC2OC[C@@H](O)[C@H](O)[C@H]2O)cc1 (stereo partly specified),9,4,1,14,4%,1
CCN(CC(=O)Nc1ccc2c(c1)OCCO2)C(=O)/C=C/c1ccc(OC)c(OC)c1,-6,-8,0,-12,5%,-5
CCOC(=O)c1c(C=O)c(C)n(Cc2ccc(C)cc2)c1C,-56*,18,104*,39,1%,2
COc1ccc(CCNCc2ccc(OCc3ccc(Cl)nc3)c(OC)c2)cc1OC,-8,-7,59*,0,-5%,-6
Cc1ccc(CN2CCN(C(=O)c3ccco3)CC2)cc1,-30*,-7,-2,0,-1%,31*
O=C(CNC(=O)[C@@H]1Cc2ccccc2CN1)NCc1ccco1,5,1,0,-13,10%,-2
O=C(Nc1cccc2c1C(=O)NC2=O)c1cccnc1Cl,-24,3,8,8,-8%,2
COc1ccc(NC(=O)C2Cc3c(-c4cccc(C(N)=O)c4)ccnc3O2)cc1OC (stereo unspecified),nt,nt,nt,0,nt,39*
O=C(Nc1cccc(S(=O)(=O)N2CCCCC2)c1)C1=NN(c2ccccc2)C(=O)CC1,1,nt,8,-10,5%,-6
CCc1ccc2c(c1)C(c1ccc([N+](=O)[O-])cc1)=NNC(c1ccc(F)cc1)=N2,-40*,-6,1,-26,-3%,-2
CC1(Oc2ccccc2)CCN(Cc2csc3ccccc23)C1 (stereo unspecified),nt,nt,nt,-83*,nt,-10
O=C(N/N=C/c1c[nH]c2ccccc12)C1CC(=O)N(c2ccccc2)C1 (stereo unspecified),-2,-6,1,-10,0%,-13
Cc1ccc(S(=O)(=O)c2c(N)n(Cc3ccco3)c3nc4ccccc4nc23)cc1C,2,-4,92*,22,0%,0
Cc1cc2nc(CSc3ccc(Cl)cc3)cc(=O)n2[nH]1,6,3,0,19,8%,4
COC(=O)N1CCN(c2ccc(Cl)c(Cl)c2)CC1,-6,5,13,24,-2%,8
C/C(=N\Nc1nc2c(s1)CCCC2)c1ccc(Cl)cc1,3,-1,2,4,3%,-2
COC(=O)C1=CO[C@@H](O[C@@H]2O[C@H](CO)[C@@H](O)[C@H](O)[C@H]2O)[C@H]2[C@@H]1C(=O)C[C@@H]2C,9,-1,1,-23,3%,-10
COc1ccc(N2C(=O)CC(N3CCC(O)(c4ccc(Br)cc4)CC3)C2=O)cc1 (stereo unspecified),-2,-4,4,10,-9%,3
Cc1ccc(NC(=S)NCCSc2ccc(Cl)cc2)cc1,-37*,-10,22,-13,-2%,-6
CC(C)c1ccc(CNc2nc(-c3ccco3)nn2S(=O)(=O)c2ccc3ccccc3c2)cc1,9,-1,6,nt,0%,-7
Cc1cc(C(C)(C)CC(C)(C)C)ccc1OCCOCC[N+](C)(C)Cc1ccccc1,8,-1,101*,-20,?,-13
O=C(CCc1ccccc1)N1CCN(c2ccccc2F)CC1,-9,2,0,-9,-3%,-1
O=C(N/N=C/c1ccc(OC(=O)c2cccs2)cc1)c1cccc(F)c1,14,0,-1,-15,-1%,5
COc1cc(NC(=O)CN(C)C2CCCCC2)c(C)cc1[N+](=O)[O-],-74*,-11,0,17,nt,2
